PBM binding z-score data for seven sequences are collected here from the supplement of paper PMC6555819.

Assay in all cases: PBM binding z-score (relative to random genomic background probes); higher = stronger binding; sequences stand for … in GC…GCGATTGACAGCGTAGAATGAAGG
In test [1] the test system is FXR:RXRa (NR concentration 270 nM, RXRa partner concentration 90 nM). In outline: (§1)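 Random background probes are the reference for binding z-scores. These scores derive from regression-normalized fluorescence on custom Agilent 4×180K protein-binding microarrays incubated 1 h with ligand-free nuclear receptor dimers. Binding was detected with antibodies against each partner (one per run).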

The subject of test [2] is LXRa:RXRa (NR concentration 270 nM, RXRa partner concentration 90 nM). The method in brief:
as §1

Test [3] concerns LXRa homodimer (NR concentration 270 nM). In outline:
as §1

For test [4], the system named is LXRb:RXRa (NR concentration 270 nM, RXRa partner concentration 90 nM). In outline: as §1
The subject of test [5] is LXRb homodimer (NR concentration 270 nM). The method in brief: as §1
The test system of test [6] is PPARa:RXRa (NR concentration 270 nM, RXRa partner concentration 90 nM). In outline:
as §1

In test [7] the test system is PPARg:RXRa (NR concentration 180 nM, RXRa partner concentration 90 nM). The method in brief:
as §1

For test [8], the system named is PPARg:RXRa 270nM:90nM, anti-RXR (NR concentration 270 nM, RXRa partner concentration 90 nM). The method in brief: as §1
In test [9] the test system is PPARg:RXRa 30nM:10nM, anti-RXR (NR concentration 30 nM, RXRa partner concentration 10 nM). In outline: as §1
The subject of test [10] is PPARg:RXRa 90nM:30nM, anti-RXR (NR concentration 90 nM, RXRa partner concentration 30 nM). In outline: as §1
For test [11], the system named is PPARg:RXRa DBDmut IVT, anti-RXR (DBD mutation: RXRa K156A/R161A, NR concentration 270 nM, RXRa partner concentration 90 nM). The method in brief:
as §1

For test [12], the system named is PPARg:RXRa IVT, anti-PPARg (NR concentration 270 nM, RXRa partner concentration 90 nM). In outline: as §1
Test [13] has as its system PPARg DBDmut:RXRa IVT, anti-PPARg (DBD mutation: PPARg1 K132A/R137A, NR concentration 270 nM, RXRa partner concentration 90 nM). In outline:
as §1

Test [14] concerns PPARg DBDmut IVT, anti-PPARg (DBD mutation: PPARg1 K132A/R137A, NR concentration 270 nM). In outline:
as §1

For test [15], the system named is PPARg homodimer (NR concentration 180 nM). The method in brief:
as §1

The subject of test [16] is PXR:RXRa (NR concentration 270 nM, RXRa partner concentration 90 nM). In outline:
as §1

The subject of test [17] is PXR homodimer (NR concentration 270 nM). The method in brief:
as §1

In test [18] the test system is RARa:RXR (NR concentration 270 nM, RXRa partner concentration 90 nM). In outline: as §1
Test [19] concerns RARa homodimer (NR concentration 270 nM). In outline: as §1
Test [20] concerns RARb:RXRa (NR concentration 270 nM, RXRa partner concentration 90 nM). In outline:
as §1

As to TCATTTAGGTAAAGGTGAAAGTCGAACGATATGA, the PBM binding z-score in [1] is 1.18; in test [2], 1.46; in test [3], -0.167; in test [4] it was 1.52; in test [5], 0.32; in test [6], 3.21. Moreover, the PBM binding z-score in test [7] is 3.2; in [8], 4.48; in test [9] it was 4.39; in [10], 4.9; in [11], 3.05; in test [12] it was 3.75. The PBM binding z-score in test [13] came to 1.29; in test [14], 2.17; in test [15], 1.2; in test [16], 1.35; in test [17] it was 0.193; in test [18] it was 1.92. The values for the PBM binding z-score in test [19] and in test [20] were 1.42 and 2.05, respectively.
For AGTCAAAGTTCGGGACGAGGTAACGTAAAGCACG, the PBM binding z-score is 0.65 in test [1]; 0.402 in test [2]; -0.198 in test [3]; 0.242 in test [4]; -0.3 in [5]; 1.08 in test [6]. Moreover, the PBM binding z-score was 1.85 in test [7]; 2.33 in test [8]; 0.491 in [9]; 1.33 in test [10]; -0.421 in [11]; 0.748 in test [12]. Besides, the PBM binding z-score in test [13] is 0.226; in test [14], -0.0246; in test [15], 0.441; in test [16], 0.716; in test [17] it was 0.0422; in [18], 0.869. In addition, the values for the PBM binding z-score in test [19] and in [20] were -0.0634 and 1.86, respectively.
As for CGTCCAAGGTCAGAAAGGTCAGTGAATGCCGAGT, the PBM binding z-score in test [1] worked out at 5.85; in [2], 5; in [3], 3.05; in test [4], 4.56; in [5], 0.524; in test [6] it was 4.94. For the same sequence, the PBM binding z-score in test [7] was found to be 3.36; in test [8] it was 4.31; in test [9] it was 0.967; in test [10], 2.8; in test [11], 1.91; in test [12], 3.14. Further, the PBM binding z-score in [13] is -0.203; in test [14] it was -0.0818; in [15] it was 3.94; in [16], 6.06; in [17], 10.7; in test [18] it was 5.92. The PBM binding z-score in test [19] is 3.03; in test [20] it was 5.34.
For the sequence CCGACTGGGGCATAAGGTTACCATCAGCCAGCCC, the PBM binding z-score in [1] was 0.308; in test [2] it was 1.43; in test [3], -0.15; in test [4], 0.516; in test [5], -1.51; in test [6], 1.9. In addition, the PBM binding z-score in test [7] amounted to 2.3; in [8] it was 2.99; in test [9], 1.18; in test [10], 2.32; in test [11], 2.93; in [12], 3.1. The PBM binding z-score in test [13] was -0.916; in test [14], -1.26; in [15], 0.425; in [16] it was 0.317; in test [17], -0.375; in [18] it was 1.06. Further, the PBM binding z-score was -0.135 in [19] and 1.37 in test [20].
For the sequence TATACAGTGTCAAAGGCCAGAGTACGAATGTCGA, the PBM binding z-score was determined as 0.666 in test [1]; 0.861 in [2]; 0.197 in test [3]; 0.608 in [4]; 0.893 in test [5]; 2.18 in test [6]. For the same sequence, the PBM binding z-score was 3.95 in [7]; 4.17 in test [8]; 2.41 in test [9]; 3.86 in test [10]; 0.051 in test [11]; 2.04 in [12]. The PBM binding z-score was found to be 0.51 in test [13]; 1.14 in test [14]; 0.46 in [15]; 0.552 in test [16]; 0.236 in [17]; 1.33 in test [18]. Further, the PBM binding z-score in [19] was determined as 0.548; in test [20], 1.88.
For TCGAGTAGGTTGGGGGCATTCAGAATGGCGTCGA, the PBM binding z-score was 1.39 in [1]; 1.94 in test [2]; 0.352 in test [3]; 3.96 in test [4]; 6.82 in test [5]; 2.48 in [6]. Also, the PBM binding z-score in test [7] was determined as 0.614; in test [8], 2.35; in test [9], 2.29; in test [10], 2.28; in test [11], 1.25; in test [12] it was 2.38. The PBM binding z-score stood at 3.04 in test [13]; 5.62 in test [14]; 0.737 in test [15]; 2.82 in [16]; 1.75 in test [17]; 1.98 in test [18]. Moreover, the PBM binding z-score turned out to be 0.0369 in [19] and 1.6 in [20].
As for CCTAATGGGCCAAAGGTCATTGATTCCAATGCTC, the PBM binding z-score was found to be 5.18 in test [1]; 5.16 in test [2]; 3.94 in test [3]; 4.84 in [4]; 1.08 in [5]; 6.03 in test [6]. Also, the PBM binding z-score in test [7] stood at 11.8; in test [8] it was 9.96; in test [9], 11.9; in test [10], 12.1; in test [11] it was 3.94; in test [12], 6.02. Besides, the PBM binding z-score was 0.0676 in [13]; -0.678 in test [14]; 4.32 in [15]; 5.26 in [16]; 1.81 in [17]; 6.51 in test [18]. For the same sequence, the results for the PBM binding z-score in [19] and in [20] were 1.99 and 4.57, respectively.
